In the library only some 2.2% were active in any assay of this set; here they are far more common.
HGIII-sPLA2 inh: Blocks human group III sPLA2 activity. QFRET BODIPY PC-A2 liposome hydrolysis, fluorescence. inhibition, % at 12.2 µM. AID 743126. 0.56% of 370,000 active;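 active = inhibition above mean plus 3 SD of compounds lying within the high and low control bounds, cut at about 19% in these data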
Target sequence (Q9NZ20 whole entry, looked up): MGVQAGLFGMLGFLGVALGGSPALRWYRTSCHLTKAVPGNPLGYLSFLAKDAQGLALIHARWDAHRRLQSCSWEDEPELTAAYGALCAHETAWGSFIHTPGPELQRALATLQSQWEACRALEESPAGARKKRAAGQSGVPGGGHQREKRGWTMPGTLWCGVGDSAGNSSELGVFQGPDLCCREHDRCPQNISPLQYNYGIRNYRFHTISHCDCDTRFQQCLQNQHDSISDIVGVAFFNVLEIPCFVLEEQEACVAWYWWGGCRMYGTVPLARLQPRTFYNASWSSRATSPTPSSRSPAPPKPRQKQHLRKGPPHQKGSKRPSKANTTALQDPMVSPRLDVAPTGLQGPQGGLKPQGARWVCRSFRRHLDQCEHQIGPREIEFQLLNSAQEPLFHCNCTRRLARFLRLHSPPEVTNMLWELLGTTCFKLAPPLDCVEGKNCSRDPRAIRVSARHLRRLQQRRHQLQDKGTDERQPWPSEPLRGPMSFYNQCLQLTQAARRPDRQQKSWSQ
SUMO Mot1 rescue: SUMOylation pathway inhibition by Mot1-301 growth rescue; S. cerevisiae Mot1-301 growth rescue, ATP luminescence, 38.5C; percent above DMSO median, 100 means doubled; growth rescue, % at 18.8 µM; 1% of 320,000 active; AID 2716;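 active = every valid replicate shows activation above 250% relative to neutral control wells; inactive = the rest, any valid replicate at or below 250%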
Efflux pump inh: antifungal efflux pump inhibition, Nile Red retention. S. cerevisiae Candida pump triplex. inhibition, % at 10 µM. 0.44% of 330,000 active. AID 485275;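 active = plate passing quality check with inhibition over a set limit, or well fluorescence over plate mean plus 4 SD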;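 note: Nile Red retained in pooled yeast measured as flow cytometry median fluorescence; higher means more Nile Red kept so more efflux inhibition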
SKN-1 block: blocks SKN-1 activity in C. elegans; C. elegans VP596 Pgst-4::GFP/RFP ratio, acrylamide-induced, 24 h; inhibition, % at 21.8 µM; 0.49% of 360,000 active; AID 624304;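 active = interference check ratio from 0.5 to 1.5 plus GFP to RFP signal ratio inhibition reaching or exceeding a fixed threshold, cut at about 30% in these data, passing the limit was not always enough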
Yeast Mot1 SUMO: yeast SUMO pathway inhibition in dose response; shares compounds with SUMO Mot1 rescue; S. cerevisiae Mot1-301 galactose growth, ATP luminescence, 24 h; -100 = growth of slx-deleted rescue strain; growth activity, percent, % at 42 µM; 2,300 tested, under 10 active;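 active = Signal drops as the depositor expects, and the fitted half-maximal dose is no more than ten times the top valid tested dose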;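 note: more negative values mean stronger growth rescue toward the control strain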
Large screens that a line does not name were inactive (follow-up assays come after a bar, where shown); ! = a repeat was not active.

Brc1ccc(-c2noc(COc3ccc4c(c3)CCC4)n2)o1	none
CCNC(=O)/C(C#N)=C/c1c(N2CCCCCC2)nc2ccccn2c1=O	SUMO Mot1 rescue 748 | Yeast Mot1 SUMO inactive
Cc1[nH]n(-c2ccccc2)c(=O)c1C(C[N+](=O)[O-])c1ccc(Br)cc1 (configuration not stated)	SUMO Mot1 rescue 524 | Yeast Mot1 SUMO inactive
COc1ccc(/C=N\NC(=S)SCN2C(=O)C3CCC(C)(C2=O)C3(C)C)cc1 (configuration not stated)	none
CCc1cccc(C)c1NC(=S)N(CCN(C)C)C(C)c1ccco1 (configuration not stated)	none
C[C@@H]1[C@@H](O)C[C@@]2(C[C@H](O)c3cc(Cl)cc(Cl)c3O2)O[C@H]1c1ccccc1Cl	none (no result: SUMO Mot1 rescue, Efflux pump inh, SKN-1 block)
N/C(Cn1cncn1)=N\NC(=O)C(=O)Nc1cccc(C(F)(F)F)c1	none
CC1(C)CC(=O)C(C(=O)c2ccccc2)C(=O)C1Cl (configuration not stated)	SUMO Mot1 rescue 536 | Yeast Mot1 SUMO inactive
CCOC(=O)C1=C[C@]2(CC)CCCN3CCc4c(n1c1ccccc41)[C@@H]32	SUMO Mot1 rescue 617! | Yeast Mot1 SUMO inactive
O=C(CSc1nc(O)cc(=O)n1-c1ccccc1)NC1CCCCC1	SUMO Mot1 rescue 584 | Yeast Mot1 SUMO inactive
N#Cc1c(Cn2cncn2)nc(=O)n(-c2ccc(Cl)cc2)c1N	SUMO Mot1 rescue active | Yeast Mot1 SUMO inactive
COc1ccccc1C(=O)OCn1nnc2ccccc2c1=O	none
CC1(C)CCc2cc(CN3CCN(c4ccccn4)CC3)ccc2O1	SUMO Mot1 rescue 725 | Yeast Mot1 SUMO inactive
COc1ccc(-c2cc(C(=O)NC3CC3)c3ccccc3n2)cc1	none
O=C(Nc1nnc(-c2ccco2)o1)c1ccc(S(=O)(=O)N2CCCC2)cc1	SUMO Mot1 rescue 474 | Yeast Mot1 SUMO inactive
NC(=O)c1nsc(C(=O)N(c2ccccc2)C(C(=O)NCc2ccc(F)cc2)c2ccc(O)cc2)c1N (configuration not stated)	none
COc1ccc(CN(C)S(=O)(=O)c2nnc(NC(=O)c3ccccc3OC)s2)cc1OC	none
CC(=O)c1c(N2CCCC2)[nH]c(-c2ccccc2)nc1=S	none
CC[C@H]1CC2CN3CCc4c([nH]c5c([C@H]6C[C@H]7[C@H](CC)CN(C)[C@@H](Cc8c6[nH]c6ccccc86)[C@H]7C(=O)OC)c(OC)ccc45)C(C(=O)OC)(C2)C13	none (no result: HGIII-sPLA2 inh, SKN-1 block)
CC1CCCC(C)N1/N=C/c1cc(Br)cc(Br)c1O (configuration not stated)	SUMO Mot1 rescue 476 | Yeast Mot1 SUMO inactive
Cc1cccc(NS(=O)(=O)c2cccc(C(=O)NCC3(N4CCCCC4)CCCCC3)c2)c1	none
Brc1cccc(CN2CCN(c3ncc(Cc4ccccc4)cn3)CC2)n1	none (no result: SUMO Mot1 rescue, Efflux pump inh, SKN-1 block)
Oc1c(Br)cc(Br)cc1/C=N/N1CCN(Cc2ccccc2)CC1	SUMO Mot1 rescue 842 | Yeast Mot1 SUMO inactive
COc1ccc(S(=O)(=O)N2CCN(C(=O)CN3C(=O)NC4(CCCC4)C3=O)CC2)cc1	none
CCCOc1ccc(C(=O)NCc2ccco2)cc1	SUMO Mot1 rescue 685 | Yeast Mot1 SUMO inactive
COC(=O)c1sccc1NC(=S)N1CCCCC1	SUMO Mot1 rescue active | Yeast Mot1 SUMO inactive
CCNC(=O)NC(C(=O)OC)C12CC3CC(CC(C3)C1)C2 (configuration not stated)	SUMO Mot1 rescue 562 | Yeast Mot1 SUMO inactive
CC(NC(=O)Cc1ccsc1)c1ccc(F)cc1 (configuration not stated)	none
CCNC(=S)NNC(=O)CSc1nnc(SCc2cccc3ccccc23)s1	none (no result: SUMO Mot1 rescue, Efflux pump inh, SKN-1 block)
Oc1ccccc1-c1cc(C(F)(F)C(F)F)[nH]n1	SUMO Mot1 rescue 872 | Yeast Mot1 SUMO inactive
O=C(COC(=O)COc1ccccc1Cl)Nc1ccccc1OC(F)F	SUMO Mot1 rescue 578 | Yeast Mot1 SUMO inactive
Cn1cccc1Cc1nnc(SCC(=O)Nc2ccc(F)cc2)n1-c1ccc(F)cc1	none
CCOC(Cn1c(SCc2cc(C(C)=O)ccc2OC)nc2ccccc2c1=O)OCC	none
COc1ccc(CNC(=O)COC(=O)c2c(NC(C)=O)sc(C)c2C)cc1OC	none (no result: SUMO Mot1 rescue, Efflux pump inh)
Cn1nc(C(=O)NCCc2ccc(Cl)cc2)c2c1-c1ccccc1S(=O)(=O)C2	SUMO Mot1 rescue 440 | Yeast Mot1 SUMO inactive
COC(=O)c1cnc2ccccc2n1	none
COc1ccccc1NC(=O)CN(c1ccc(C)cc1)S(=O)(=O)c1c(C)n[nH]c1C	SUMO Mot1 rescue 981 | Yeast Mot1 SUMO inactive
COc1ccc(CNC(=O)CN(c2ccc(C)cc2)S(=O)(=O)c2c(C)nn(C)c2C)cc1	none
NC(=O)c1ccc(N=Cc2c(O)ccc3ccccc23)cc1	none
CCOc1ccccc1CN1CCNC(=O)C1CC(=O)NCCN1CCOC1=O (configuration not stated)	SUMO Mot1 rescue 501 | Yeast Mot1 SUMO inactive
COc1ccc(CN(C)S(=O)(=O)c2nnc(NC(=O)c3ccc(C)cc3)s2)cc1OC	SUMO Mot1 rescue 466 | Yeast Mot1 SUMO inactive
Cc1cc(C)n2nc(SCC(=O)NC3CCCC(C)C3C)nc2n1 (configuration not stated)	SUMO Mot1 rescue 517 | Yeast Mot1 SUMO inactive
COc1ccccc1N1CCN(C(=O)CCNS(=O)(=O)c2cc(Br)cnc2N)CC1	none
Cc1c(Cl)cccc1NC(=O)Cn1c(CCC(=O)O)ccc1-c1ccccc1	SUMO Mot1 rescue 429 | Yeast Mot1 SUMO inactive
CC(OC(=O)c1cc(S(=O)(=O)N2CCOCC2)ccc1F)C(=O)NCc1ccc2c(c1)OCO2 (configuration not stated)	SUMO Mot1 rescue 374 | Yeast Mot1 SUMO inactive
N#C/C(=N\Nc1cccc(F)c1)C(=N)N1CCCCCC1	SUMO Mot1 rescue 605 | Yeast Mot1 SUMO inactive
CCNC(=O)C1CCCN(C(=O)c2cc(OC)c(OC)c(OC)c2)CC1 (configuration not stated)	none (no result: SUMO Mot1 rescue, Efflux pump inh)
C=CCn1cc(C(C)=O)c(=O)[nH]c1=O	SUMO Mot1 rescue 610 | Yeast Mot1 SUMO inactive
COc1ccccc1N1CCN(C(=O)c2ccc(-c3ccccc3)cc2)CC1	SUMO Mot1 rescue active | Yeast Mot1 SUMO inactive
Cn1c(SCC(=O)Nc2nnc(-c3ccccc3)o2)nnc1C1CC1	SUMO Mot1 rescue 545 | Yeast Mot1 SUMO inactive
Cn1c(=O)[nH]c(=O)c2c1nc(NCCN)n2CCOc1ccccc1	SUMO Mot1 rescue 461 | Yeast Mot1 SUMO inactive
COc1ccccc1CNc1ncnc2c1nnn2Cc1ccccc1	SUMO Mot1 rescue 514 | Yeast Mot1 SUMO inactive
CC(C)C[C@@H]1COc2cc(N(C)CCO)ccc2S(=O)(=O)N1	none (no result: SUMO Mot1 rescue, Efflux pump inh)
C=C(C)C(=O)Nc1cccnc1Oc1ccc(F)cc1F	SUMO Mot1 rescue active | Yeast Mot1 SUMO inactive
CCOC(=O)c1c(N)sc2c1CCC(CC)C2 (configuration not stated)	none (no result: SUMO Mot1 rescue)
CNc1nc(SC)n(C)c(=O)c1N=O	none (no result: HGIII-sPLA2 inh, SKN-1 block)
COc1ccc(C(=O)Nc2ccccc2C(=O)NCCN2CCOCC2)cc1OC	SUMO Mot1 rescue 424 | Yeast Mot1 SUMO inactive
COc1ccccc1C(=O)NC(=Nc1nc2ccccc2o1)NC(=O)c1ccccc1OC	none
COc1ccccc1CNc1ncnc2nc[nH]c12	SUMO Mot1 rescue 671 | Yeast Mot1 SUMO inactive
CCOc1ccc(CNC(=O)C(C)n2nc(C)c3c(C)n(-c4ccccc4)nc3c2=O)cc1 (configuration not stated)	none
CCOC(=O)C1(CCOc2ccccc2)CCN(Cc2cccc(OC)c2O)CC1	SUMO Mot1 rescue 517 | Yeast Mot1 SUMO inactive

Compound activity from PubChem BioAssay.
